# This is a sample that favours compounds with a hit; in the whole collection about 1.4% have one here.
# MBD2 inh: MBD2-methylated oligo binding inhibition. Q9UBB5. TR-FRET, MBD2 binding to methylated oligonucleotide. inhibition, % at 4.4 µM. 370,000 tested, 0.31% active. AID 686964; in the data active = inhibition above about 13%
# UHRF1 MBD2 ctr: UHRF1 methyl-DNA binding inhibition. UHRF1 binding to methylated oligo, TR-FRET. inhibition, % at 4.4 µM. 370,000 tested, 0.75% active. AID 687016. Q96T88; in the data active = inhibition above about 21%;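 note: UHRF1 SRA domain binding a hemimethylated CpG hairpin DNA probe; 0% = median of test compound wells and 100% = reference inhibitor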
# LEDGF integ inh: blocks HIV-1 LEDGF/p75-dependent DNA integration; inhibition, % at 3.7 µM; 370,000 tested, 0.64% active; TR-FRET IN-LEDGF/p75 DNA integration, Eu/Cy5;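 active = inhibition above the screen-wide mean plus 3 SD, cut at about 13% in these data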;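 note: signal is the Cy5 over europium emission ratio at 671 and 618 nm; 0% = plate median of compound wells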
# Casp6 inh: caspase-6 (human) enzyme inhibition; P55212; purified caspase-6, Z-VEID-R110 cleavage fluorescence; inhibition, % at 12.5 µM; 350,000 tested, 0.53% active; AID 686996;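 active = mean inhibition across replicates at least about 35%, with every replicate also reaching that limit, limit read from the data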;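 note: 0% = median of neutral control wells and 100% = no fluorescence left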
# Target sequence (P55212 24-179 limits assumed): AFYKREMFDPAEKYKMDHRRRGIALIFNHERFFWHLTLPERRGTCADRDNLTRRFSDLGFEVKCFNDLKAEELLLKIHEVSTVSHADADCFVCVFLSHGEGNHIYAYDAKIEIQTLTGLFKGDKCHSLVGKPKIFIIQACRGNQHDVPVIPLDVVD
# Target sequence (P55212 194-293 limits assumed): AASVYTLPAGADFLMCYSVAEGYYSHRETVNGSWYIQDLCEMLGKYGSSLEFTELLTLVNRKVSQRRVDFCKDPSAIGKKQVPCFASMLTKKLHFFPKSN
# * marks the source's active call; other numbers are inactive results; . = no result given.
SMILES,MBD2 inh,UHRF1 MBD2 ctr,LEDGF integ inh,Casp6 inh
COc1ccc(C(=O)NCC2COc3ccccc3O2)cc1S(=O)(=O)N1CCOCC1 (configuration not stated),-2,0,1,-1
[S-]C(=Nc1ccc(Cl)cc1)N[n+]1ccccc1,-2,58*,-1,.
COc1ccccc1-c1cnc2c(c1)C(=O)N([C@H](C)CO)C[C@H](C)[C@@H](CN(C)Cc1ccc(F)cc1)O2,.,.,.,2
CCOC(=O)c1c(C)[nH]c(C(=O)N(C)CC(=O)Nc2ccc(OC)cc2)c1C,0,21*,-5,0
C[C@@H]1CCCCO[C@@H](CN(C)Cc2ccc3c(c2)OCO3)[C@H](C)CN([C@H](C)CO)C(=O)c2cc(NC(=O)c3ccccc3)ccc2O1,.,.,.,1
CC(NC(=O)C(=S)N1CCN(C)CC1)c1ccccc1 (configuration not stated),3,21*,1,3
CCOC(=O)c1c2ccc(OCC(=O)N/N=C/c3ccc(C)cc3)cc2n2ccccc12,3,4,2,.
O=C(NCCN1C(=O)S/C(=C\c2ccccc2Cl)C1=O)C1=COCCO1,-1,0,-3,-1
CCCNC(=O)N(C)C[C@H]1Oc2cc(C#CC3CC3)ccc2S(=O)(=O)N([C@H](C)CO)C[C@H]1C,.,.,.,-2
COC(=O)c1ccccc1NC(=O)C(=O)NCc1ccncc1,1,42*,2,4
CCOC(=O)C(=O)N/N=C/c1ccco1,5,1,-4,36*
CCCCC(=O)NC(=S)Nc1ccccc1C(=O)Nc1ccccc1,-4,-1,-3,.
CC(O)(CS(=O)(=O)Cc1ccccc1)C(=O)Nc1ccc(C(F)(F)F)cc1 (configuration not stated),2,2,-1,.
C[C@H](O)[C@@H]1CN2CCc3c([nH]c4ccccc34)[C@@H]2C[C@@H]1N(C)C(=O)Nc1cccc2ccccc12,-9,-9,4,6
COc1cccc(CC(=O)OCC(=O)NC2(C#N)CCCCC2)c1,4,46*,-4,1
COC(=O)c1ccc(C(=O)N(Cc2ccccc2)c2ccccc2)cc1,1,3,-7,5
CC(C)(C)NC(=O)C(=O)NN=C1CCCCCCCCCCC1,-5,-2,7,60*
CCOc1ccccc1OCC(=O)Nc1ccc(S(=O)(=O)Nc2ncccn2)cc1,5,3,-1,.
C[C@H](CO)N1C[C@H](C)[C@@H](CN(C)C(=O)C2CCCCC2)Oc2ncc(C#Cc3cccc(F)c3)cc2C1=O,.,.,.,2
CCC(=O)Nc1nnc(S(=O)(=O)N(C)Cc2ccco2)s1,-3,21*,-1,2
CC(C)CCn1c(SCC(=O)Nc2ccccc2C(F)(F)F)nc2nccnc2c1=O,5,22*,5,6
COc1ccc2c(c1)C(=O)[C@H](O)[C@@H](c1ccc(OC)c(Br)c1)O2,3,-4,1,0
COc1cccc(NC(=S)N(CCN(C)C)Cc2cccs2)c1,8,21*,1,0
COCc1c(C(=O)OCC(=O)c2ccc[nH]2)oc2ccccc12,-2,-1,2,-1
CCC(C)Nc1nc2c(C)cccn2c(=O)c1C=Nc1ccc(OC)cc1 (configuration not stated),-6,-3,-4,41*
SMILES,MBD2 inh,UHRF1 MBD2 ctr,LEDGF integ inh,Casp6 inh
CC(=O)C1C(c2ccc(C)cc2)c2c(n[nH]c2C)CC1(C)O (configuration not stated),7,23*,2,.
O=C(CN1C(=O)CSc2ccc(S(=O)(=O)N3CCCCC3)cc21)NCc1cccnc1,12,4,2,2
O=C(c1ccncc1)N1CC2(C1)[C@@H](c1ccccc1)[C@@H](CO)N2CC1CCCC1,.,.,.,0
Nc1ccc(C(=O)OCC(=O)Nc2cc([N+](=O)[O-])ccc2F)cc1,-4,42*,-5,1
O=C(NCc1ccco1)c1ccc(S(=O)(=O)N2CCCCC2)cc1,-2,0,-3,-4
O=C1C(=Cc2cn(-c3ccccc3)nc2-c2ccc(OCc3ccccc3)cc2)SC(=S)N1CCS(=O)(=O)O,7,0,1,75*
CSc1ccccc1NC(=O)CN(C)C(=O)COc1cccc2cccnc12,-7,-7,8,45*
Nc1nc(-c2ccccc2)[nH]c(=O)c1N=O,-9,-2,-3,49*
Clc1cccc(-c2nc3nc4ccccc4nc3n2Cc2ccccc2)c1,-2,29*,2,-7
CN1Cc2sc(NC(=S)NC(=O)c3ccccc3)c(C#N)c2CC1(C)C,21*,29*,-9,-26
Oc1cc(Nc2ccncc2)cc2cccnc12,-7,1,-10,-14
Cc1nc(SC(C)C(=O)c2c(N)n(C)c(=O)n(C)c2=O)c2c(C)c(C)sc2n1 (configuration not stated),-2,2,2,49*
COc1ccc([N+](=O)[O-])cc1NC(=O)C(C)N1CCCC1 (configuration not stated),0,49*,2,3
CO[C@H]1CN(C)C(=O)c2ccc(NC(=O)c3cc(C)on3)cc2OC[C@@H](C)N(C(C)=O)C[C@H]1C,.,.,.,-1
O=C(/C=C/c1ccc([N+](=O)[O-])cc1)c1ccco1,-9,-1,-3,-3
N=C1C(=O)OCC1c1ccccc1NC(=O)Nc1ccccc1 (configuration not stated),-3,-1,-3,1
O=C(C[C@@H]1C[C@H]2c3cc(NC(=O)Nc4ccc(F)cc4)ccc3O[C@H]2[C@H](CO)O1)NCC(F)(F)F,.,.,.,2
CCC(=O)Nc1ccc2c(c1)C(=O)N(C)C[C@H](OC)[C@H](C)CN(CC1CC1)[C@@H](C)CO2,.,.,.,3
O=C(O)Cc1ccc(C(=O)c2ccccc2)s1,-1,0,0,.
c1ccc(-c2cc(NCCN3CCCCC3)c3ccccc3n2)cc1,13,21*,-2,.
CC(C)C[C@@H](CNCC(=O)[C@H](Cc1c[nH]c2ccccc12)NC(=O)c1[nH]cnc1C(=O)N[C@H](CN)CC(C)C)NC(=O)c1nc[nH]c1C(=O)N[C@@H](CC(=O)O)C(=O)O,9,22*,1,21
O=C(Nc1cccc(C(F)(F)F)c1)c1cccc(NS(=O)(=O)c2ccc(Br)c(C(=O)O)c2)c1,0,0,-2,-2
C[C@@H]1CN([C@H](C)CO)C(=O)c2c(c3ccccc3n2C)-c2ccccc2CO[C@@H]1CN(C)C(=O)c1ccccc1,.,.,.,1
CCCCNc1cccc2c1S(=O)(=O)N[C@H](C)CO2,9,22*,-2,2

# Assay outcomes (PubChem)
